# Measurements: PubChem BioAssay AID488777 (Sanford-Burnham Center for Chemical Genomics, 2010)
# “And” between values parts separate entries of the source, which are not always exact repeats. Equal values may be shown once. Unmarked numbers belong to inactive results. The source made the active and inactive calls. No rule for the calls is given here.
# Test: AlphaScreen signal interference by SUMOylation inhibitors, SAR follow-up, artefact control for SUMOylation inhibitor project, biochemical (AID 488777)
# Conditions: purified counter-screen enzymes, TR-FRET, 60 min
row,SMILES,IC50
1,COC(=O)C1=C(C(=O)OC)C2(C(Cc3ccc(F)cc3)Nc3ccccc3)C=CC1O2 (stereo not drawn),> 100 µM
2,CCCCn1c(NC(=O)c2cccc(Cl)c2)c(C#N)c2nc3ccccc3nc21,> 100 µM
3,COC(=O)C=C(NC(CO)(CO)CO)C(=O)OC,> 100 µM
4,COC(=O)C1=C(C(=O)OC)C2(C(Cc3ccc(OC(F)(F)F)cc3)Nc3ccccc3)C=CC1O2 (stereo not drawn),> 100 µM
5,COC(=O)[C@@H]1C2CCC([C@@H](Cc3ccccc3)Nc3ccccc3)(O2)[C@@H]1C(=O)OC (stereo partly drawn),> 100 µM
6,CCCCn1c(NC(=O)c2ccc(F)cc2)c(C#N)c2nc3ccccc3nc21,65.3 µM (active)
7,CCCCn1c(N)c(C#N)c2nc3ccccc3nc21,> 100 µM
8,COC(=O)C1=C(C(=O)O)C2C=CC1([C@@H](Cc1ccccc1)Nc1ccccc1)O2 (stereo partly drawn),> 100 µM
9,CCCCn1c(NC(=O)c2ccc(F)cc2)c(S(=O)(=O)c2ccc(C)cc2)c2nc3ccccc3nc21,> 100 µM
10,C=C[C@@H](Nc1ccccc1)C12C=CC(O1)C(C(=O)OC)=C2C(=O)OC (stereo partly drawn),> 100 µM
11,CCCCn1c(NC(=O)c2ccco2)c(C#N)c2nc3ccccc3nc21,> 100 µM
12,CCCCn1c(NC(=O)c2ccc(Cl)cc2)c(C#N)c2nc3ccccc3nc21,54.4 µM (active)
13,CCCC1=NN(c2ccc(C(=O)O)cc2)C(=O)/C1=C/c1ccc(O)cc1,> 100 µM
14,CCCCn1c(NC(=O)c2ccccc2)c(C#N)c2nc3ccccc3nc21,65.2 µM (active) and 91.7 µM (active)
15,CCCCn1c(NC(=O)C2CCCCC2)c(C#N)c2nc3ccccc3nc21,> 100 µM
16,CCC[C@H](Nc1ccccc1)C12C=CC(O1)C(C(=O)OC)=C2C(=O)OC (stereo partly drawn),> 100 µM
17,N#Cc1c(NC(=O)c2ccccc2Cl)n(Cc2ccccc2)c2nc3ccccc3nc12,> 100 µM

row,SMILES,IC50
1,CCCCn1c(NC(=O)c2ccccc2Cl)c(C#N)c2nc3ccccc3nc21,> 100 µM
2,CCCCn1c(NC(=O)c2ccccc2)c(S(=O)(=O)c2ccc(C)cc2)c2nc3ccccc3nc21,> 100 µM
3,COC(=O)C1=C(C(=O)OC)C2([C@@H](Cc3ccc(C)cc3)Nc3ccccc3)C=CC1O2 (stereo partly drawn),> 100 µM
4,C=C[C@H](Nc1ccccc1)C12C=CC(O1)C(C(=O)OC)=C2C(=O)OC (stereo partly drawn),> 100 µM
5,CCCC1=NN(c2ccc(C(=O)O)cc2)C(=O)/C1=C/c1ccc(OCc2ccccc2)cc1,16.4 µM (active)
6,COC(=O)C1=C(C(=O)OC)C2([C@@H](Cc3ccc(OC)cc3)Nc3ccccc3)C=CC1O2 (stereo partly drawn),> 100 µM
7,CCCC1=NN(c2ccccc2)C(=O)/C1=C/c1ccc(OCc2ccc(C(=O)OC)cc2)cc1,> 100 µM
8,C=CCn1c(NC(=O)c2ccccc2Cl)c(C#N)c2nc3ccccc3nc21,> 100 µM
9,CCC[C@@H](Nc1ccccc1)C12C=CC(O1)C(C(=O)OC)=C2C(=O)OC (stereo partly drawn),> 100 µM
10,CCCCn1c(NC(=O)c2ccc(OC)cc2)c(S(=O)(=O)c2ccc(C)cc2)c2nc3ccccc3nc21,> 100 µM
11,CCCC1=NN(c2ccc(C(=O)O)cc2)C(=O)/C1=C/c1ccc(OCc2ccccc2)c(OC)c1,> 100 µM
12,COC(=O)C1=C(C(=O)OC)C2([C@H](Cc3ccc(C)cc3)Nc3ccccc3)C=CC1O2 (stereo partly drawn),> 100 µM
13,CCCCn1c(NC(C)=O)c(C#N)c2nc3ccccc3nc21,> 100 µM
14,CCCCn1c(N)c(S(=O)(=O)c2ccc(C)cc2)c2nc3ccccc3nc21,> 100 µM
15,c1ccc(CC(Nc2ccccc2)c2ccco2)cc1 (stereo not drawn),> 100 µM
16,CCCCn1c(NC(=O)c2ccccc2Cl)c(S(=O)(=O)c2ccccc2)c2nc3ccccc3nc21,> 100 µM
